Shown are actives, neighbours in structure and some others; about 3.8% of the full set was active somewhere.
Nrf2 block: blocks Nrf2 signaling. AID 504444. A549 ARE-Fluc reporter, luciferase luminescence, 18-24 h. 360,000 compounds, 2.1% hits. Potency, µM (titrated, usually from 46 µM), without a hit: top-dose activity change, negative = inhibition, usual class: inhibitors; further: on the % scale 0 is the no-effect control and ±100 the full control effect; nearly all actives have a fitted effect of over 60% in size
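A549 ARE_Fluc cells, 5000/well, 5% FBS OPTI-MEM; compounds in dose-response, 18-24 h at 37 °C/5% CO2; CellTiter-Fluor viability read (Ex 405/Em 525), then BugLite luciferase luminescence = Nrf2 activity.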
TGFb inhibitor: TGF-b pathway inhibition; HepG2 CAGA-GFP TGF-b/SMAD3 reporter, GFP fluorescence, 18 h; TGF-beta stimulated, 500 pg/mL final; Potency, µM (titrated, usually from 46.1 µM), for the others: top-dose activity, negative = inhibition, most hits filed as inhibitors; 410,000 compounds, 1.2% hits; further: on the % scale 0 is the no-effect control and ±100 the full control effect; nearly all actives have a fitted effect of over 65% in size
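Inhibition was scored as loss of TGF-beta-induced (500 pg/mL final, 18 hours, 37 degrees C) GFP in HEPG2 cells carrying a CAGA-GFP reporter, in DMEM with 1% FBS. Well GFP was summed per cell; Activity was normalised to unstimulated and stimulated DMSO wells, then concentration-response fitting.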
HepG2 tox-1: kills HepG2 cells in TGF-b inhibitor counter-screen | Potency, µM (series often up to 46.1 µM), without a hit: at the highest dose activity change, negative = cytotoxicity, usual class: cytotoxic | 410,000 compounds, 0.76% hits | HepG2 CAGA-GFP viability, ATP luminescence, 18 h
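CellTiter-Glo luminescence gave cytotoxicity after 18 hours at 37 degrees C. The cells were HepG2 CAGA-GFP in 1% FBS DMEM, stimulated with 500 pg/mL TGF-beta after compound addition. %Activity was normalised to no-cell wells (complete cell-killing) and DMSO (no toxicity), and curves were fitted and classified.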
ATXN viability: viability counter-screen for ATXN expression inhibitors; S2 cells (HEK-293 line with an ATXN2-luciferase reporter) viability, CellTiter-Fluor protease fluorescence, 24 h; Potency, µM (doses to about 56.7 µM), most hits filed as cytotoxic; 400,000 compounds, 0.49% hits; AID 651635; further: nearly all actives have a fitted effect of over 40% in size
A549 tox: A549 cytotoxicity, counter-screen for Nrf2 inhibitors; 390,000 compounds, 0.16% hits; Potency, µM (titrated, usually from 46 µM), without a hit: top-dose activity change, negative = cytotoxicity, most hits filed as inhibitors; A549 ARE-Fluc cells, CellTiter-Fluor viability, 18-24 h; AID 504648; further: on the % scale 0 is the no-effect control and ±100 the full control effect
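A549 ARE-Fluc cells in 5% FBS OPTI-MEM, 5000 cells/well, rested 2 h then exposed to compounds in concentration-response for 18-24 h at 37 °C. Viability by CellTiter-Fluor fluorescence (Ex 405/Em 525) after 30 min; luciferase luminescence (BugLite, 15 min, RT) read afterwards.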
ATXN2 expr inh: ATXN2 expression inhibition; 360,000 compounds, 0.72% hits; AID 1745845; Potency, µM (titrated, usually from 57 µM), for the others: top-dose activity change, negative = inhibition, hits mostly inhibitors; HEK-293 ATXN2-luciferase reporter, luminescence, 24 h; further: on the % scale 0 is the no-effect control and ±100 the full control effect; nearly all actives have a fitted effect of over 55% in size
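ATXN2-luciferase reporter cells (luciferase flanked by upstream and downstream ATXN2 gene portions) were treated 24 h at 37 °C with compounds at up to 57 uM. SteadyGlo luminescence gave expression; GF-AFC fluorescence gave viability.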
TGFb CAGA inh: TGF-b pathway inhibition, cherry-pick retest | shares compounds with TGFb inhibitor | HepG2 CAGA-GFP TGF-b reporter, GFP fluorescence, 18 h; cells stimulated with TGF-beta, 500 pg/mL | Potency, µM (highest dose often 46.1 µM), without a hit: top-dose activity, negative = inhibition, most hits filed as inhibitors | 1,600 compounds, 63% hits | AID 720534; further: on the % scale 0 is the no-effect control and ±100 the full control effect; nearly all actives have a fitted effect of over 65% in size
HepG2 tox-2: HepG2 cytotoxicity, TGF-b inhibitor counterscreen; shares compounds with TGFb inhibitor; HepG2 CAGA-GFP viability, ATP luminescence, 18 h; cells stimulated with TGF-beta, 500 pg/mL; Potency, µM (series often up to 46.1 µM), without a hit: at the highest dose activity, negative = cytotoxicity, hits mostly inhibitors; 1,600 compounds, 27% hits; further: on the % scale 0 is the no-effect control and ±100 the full control effect; nearly all actives have a fitted effect of over 70% in size
TGFb CCL64 inh: TGF-b inhibition, CCL64 orthogonal assay. shares compounds with TGFb inhibitor. CCL64 CAGA-GFP reporter, TGF-b stimulated, GFP fluorescence, 18 h. Potency, µM (titrated, usually from 46.1 µM), inactives show top-dose activity, negative = inhibition, usual class: inhibitors. 1,600 compounds, 41% hits. AID 720536; further: nearly all actives have a fitted effect of over 65% in size
TGFb COP inh: blocks TGF-b signaling in HepG2 COP reporter; 1,600 compounds, 3% hits; HepG2 COP-GFP TGF-b reporter, GFP fluorescence, 18 h; cells stimulated by added recombinant TGF-beta; shares compounds with TGFb inhibitor; Potency, µM (doses to about 46.1 µM), without a hit: top-dose activity, negative = inhibition, hits mostly inhibitors; further: nearly all actives have a fitted effect of over 70% in size
* hit, by the source's call; i = inactive; ? = inconclusive; · = no result shown. The call rests on the fitted dose curve; in most records, active means well fitted curve in the direction sought with a large enough effect; inconclusive means small, poorly fitted or top-dose-only effect, or another doubt; inactive means no such curve, though single readings can be large; an effect the other way counts as inactive or inconclusive. Potency means the concentration at half of the fitted maximal effect.

SMILES	Nrf2 block	TGFb inhibitor	HepG2 tox-1	ATXN viability	A549 tox	ATXN2 expr inh	TGFb CAGA inh	HepG2 tox-2	TGFb CCL64 inh	TGFb COP inh
NC1=NC[C@H](Cc2ccc(O)cc2)N1CCc1cc(C(F)(F)F)cc(C(F)(F)F)c1	17%	1.1µM*	-4%	i	2%	9%	0%	-5%	3%	3%
Cc1ccc(NC(=O)c2ccccc2NS(=O)(=O)c2ccc(Cl)s2)cc1S(=O)(=O)N1CCOCC1	23µM*	?	-51%	?	?	?	13µM*	?	8.2µM*	61%
CC(=O)C(=Cc1ccc(C(=O)O)cc1)C(C)=O	-4%	0%	-15%	i	-9%	-4%	·	·	·	·
O=C(Nc1ccc(S(=O)(=O)N2CCCCC2)cc1)C1CCN(C(=O)c2ccco2)CC1	?	-20%	-14%	i	3%	-11%	·	·	·	·
COc1ccc(C(=O)CSc2cc(C)nc(SCC(=O)c3ccc(C)cc3)n2)cc1	?	?	-2%	i	-15%	-4%	?	0%	0%	0%
O=S1(=O)N=C(c2ccccc2)C=C(c2ccccc2)N1	-1%	-9%	-12%	i	-5%	2%	·	·	·	·
Cc1c(C(=O)N/N=C/c2ccc(N(C)C)cc2)[nH]c2ccc(Cl)cc12	23%	4.5µM*	-2%	?	-12%	-24%	2.3µM*	-8%	?	-4%
Cc1ccccc1CS(=O)(=O)c1nnc([C@H](CC(C)C)NC(=O)OC(C)(C)C)o1	·	5µM*	-90%	?	9%	?	3.7µM*	?	5.8µM*	?
Cc1ccc(C)c(NC(=S)NNC(=O)c2csc3c2CCCC3)c1	·	-10%	-81%	i	0%	-17%	·	·	·	·
O=C(c1ccc([N+](=O)[O-])s1)N1CCc2ccccc2C1	?	?	-53%	?	0%	-29%	23µM*	?	?	4%
Cc1ccc(C2(c3ccccc3)NC(=O)N(CC(=O)NCc3ccccc3)C2=O)cc1C (centres undefined)	-7%	11µM*	-28%	?	1%	-22%	7.3µM*	?	?	42%
O=C(/C=C/c1cccc([N+](=O)[O-])c1)c1cccs1	?	8.9µM*	-37%	?	2%	?	12µM*	18µM*	5.8µM*	23%
O=C1Nc2ccccc2N=C(c2ccc3c(c2)OCO3)C1N(C(=O)c1ccnc2ccccc12)c1ccccc1 (centres undefined)	·	16µM*	-13%	?	·	-36%	23µM*	-24%	?	49%
CC1=C(C(=O)Nc2cc3cn[nH]c3cc2F)C(c2ccc(Cl)cc2F)N=C(c2ccnc(Cl)c2)N1 (centres undefined)	·	·	·	·	·	-1%	·	·	·	·
O=C(NCc1ccc(F)cc1)c1cc(C2CCCN(S(=O)(=O)c3ccccc3)C2)on1 (centres undefined)	·	24%	-4%	i	·	-7%	·	·	·	·
CC(C)c1ccc(NC(=O)NCc2cccnc2)cc1	2%	-7%	-4%	i	5%	20%	·	·	·	·
CC(C(=O)O)n1nc(-c2ccccc2)c2ccccc21 (centres undefined)	-23%	-9%	-3%	i	8%	·	·	·	·	·
CC(=O)c1ccc2c(c1)N(Cc1ccc3ccccc3c1)C(=O)C(C)S2 (centres undefined)	·	7.9µM*	-17%	i	·	-20%	21µM*	4%	-11%	3%
Cc1cccc(CN2CCCC(C(=O)c3ccc4c5c(cccc35)CC4)C2)n1 (centres undefined)	-9%	10µM*	-60%	i	-13%	-35%	?	?	?	60%
CCOc1ccc(CCN2C(=S)N([C@@H](Cc3ccc(O)cc3)CN3CCC[C@@H]3CN3C(=S)NC[C@@H]3CC(C)C)C[C@@H]2Cc2ccc(O)cc2)cc1	·	4.5µM*	-40%	7.1µM*	·	?	8.2µM*	12µM*	5.2µM*	88%
OC(COC(c1ccccc1)c1ccccc1)CN1CCN(c2cccc(Cl)c2)CC1 (centres undefined)	8%	16µM*	-13%	?	-4%	-12%	18µM*	?	?	41%
CCCCCCCCOC(=O)c1cc([N+](=O)[O-])c(Sc2ncnc3nc[nH]c23)c([N+](=O)[O-])c1	-20%	7.1µM*	13µM*	·	-24%	?	21µM*	8.2µM*	5.8µM*	?
COCCCn1c(=O)c2ccccc2n2c(=S)[nH]nc12	4%	0%	7%	i	1%	-5%	·	·	·	·
CC(=O)c1ccc(Nc2nc(-c3ccccc3)nc3ccccc23)cc1	?	-6%	-22%	?	-3%	-26%	-11%	-10%	-6%	-18%
C[C@@H]1CN([C@@H](C)CO)C(=O)c2cc(Br)cnc2O[C@H]1CN(C)Cc1cccc(C(=O)O)c1	·	-3%	-50%	i	·	5%	·	·	·	·
CCOc1ccc(NCc2nc3ccccc3n2CCOc2ccccc2)cc1	?	20µM*	-23%	?	-2%	-15%	15µM*	-29%	-19%	13%
Cc1nn2c(COc3ccc(NC(=O)c4ccccc4Cl)cc3)nnc2c2ccccc12	?	-29%	-22%	i	-1%	4%	·	·	·	·
CC[C@@H](CC1CCCCC1)C(=O)N(Cc1ccccc1)c1ccccc1	-11%	2.5µM*	-23%	i	1%	-17%	-17%	?	?	9%
Cc1cccc(N(C)S(=O)(=O)c2c[nH]c3ccc([N+](=O)[O-])cc23)c1	-1%	?	-15%	i	1%	?	·	·	·	·
